High-throughput results as filed in PubChem BioAssay.
Shown are actives, neighbours in structure and some others; about 18% of the full set was active somewhere.
IL1B secr inh: blocks inflammasome-driven IL-1 beta release; THP-1 LPS/ATP IL-1B secretion, AlphaLISA, 16 h; stronger effect = lower value; activity change, % at 57.5 µM; 360,000 tested, 4.7% active; AID 743279; in the data active = activity change below about -50%; inconclusive = mostly about -30% to -49%; also: % is scaled to controls: 0 for no effect and ±100 for the full control effect
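Secreted IL-1B measured by AlphaLISA bead assay after 16 h compound exposure of THP-1 cells; compounds (final up to 57.5 uM) added 1 h before LPS (250 ng/mL) and ATP (1.25 mM) stimulation; lower signal means less secretion.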
TGFb inhibitor: inhibitors of TGF-b signaling | HepG2 CAGA-GFP TGF-b/SMAD3 reporter, GFP fluorescence, 18 h; TGF-beta stimulated, 500 pg/mL final | Potency, µM (series often up to 46.1 µM), without a hit: at the highest dose activity, negative = inhibition, hits mostly inhibitors | 410,000 tested, 1.2% active | AID 588855; also: potency is read from the fitted curve at half-maximal effect; % is scaled to controls: 0 for no effect and ±100 for the full control effect; nearly all actives have a fitted effect of over 65% in size
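Per well, imaged GFP fluorescence of HEPG2 CAGA-GFP cells gives the signal; cells get compound, then TGF-beta (500 pg/mL final), 18 h at 37 degrees C; %Activity versus -TGF-beta and +DMSO controls.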
TDP1 cell CPT: growth inhibition of DT40 Tdp1-/-;hTDP1 cells with camptothecin (screen for TDP1 inhibitors) | chicken DT40 Tdp1-/-;hTDP1 cells + 20 nM CPT, ATP luminescence, 48 h | Potency, µM (titrated, usually from 46.2 µM), for the others: at the top dose activity change, negative = growth inhibition, most hits filed as inhibitors | 420,000 tested, 12% active; also: potency is read from the fitted curve at half-maximal effect; % is scaled to controls: 0 for no effect and ±100 for the full control effect; nearly all actives have a fitted effect of over 55% in size
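Chicken DT40 Tdp1-/- cells stably complemented with human TDP1 were seeded at 400 cells/well in medium containing 20 nM camptothecin, exposed to pin-transferred compounds, and grown at 37 °C for at least 48 hr. Viability was read as ATP luminescence.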
TDP1 inh: blocks human tyrosyl-DNA phosphodiesterase 1. 350,000 tested, 0.28% active. Q9NUW8. Potency, µM (series often up to 130 µM), for inactives: at the highest dose activity change, negative = inhibition, actives largely listed as inhibitors. recombinant TDP1, AlphaScreen DNA substrate cleavage; also: potency is read from the fitted curve at half-maximal effect; % is scaled to controls: 0 for no effect and ±100 for the full control effect; nearly all actives have a fitted effect of over 40% in size
Target sequence (Q9NUW8 whole entry, looked up): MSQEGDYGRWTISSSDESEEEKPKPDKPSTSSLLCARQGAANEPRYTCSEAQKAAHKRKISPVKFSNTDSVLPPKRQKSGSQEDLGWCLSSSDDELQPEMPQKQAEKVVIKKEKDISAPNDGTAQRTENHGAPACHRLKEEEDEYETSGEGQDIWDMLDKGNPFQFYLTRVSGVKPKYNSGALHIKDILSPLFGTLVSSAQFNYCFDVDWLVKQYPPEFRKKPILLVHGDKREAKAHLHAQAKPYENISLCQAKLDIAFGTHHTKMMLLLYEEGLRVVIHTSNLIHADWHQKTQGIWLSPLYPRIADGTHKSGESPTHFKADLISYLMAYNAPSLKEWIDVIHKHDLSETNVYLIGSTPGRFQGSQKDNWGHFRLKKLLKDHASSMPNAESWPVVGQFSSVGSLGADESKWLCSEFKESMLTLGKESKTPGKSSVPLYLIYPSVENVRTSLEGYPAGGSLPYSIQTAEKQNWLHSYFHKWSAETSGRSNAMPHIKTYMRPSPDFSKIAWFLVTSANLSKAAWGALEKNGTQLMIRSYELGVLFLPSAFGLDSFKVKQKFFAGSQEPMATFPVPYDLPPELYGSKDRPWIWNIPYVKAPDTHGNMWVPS
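Enzyme-compound mixtures sat 15 min at room temperature, followed by a 5 min reaction with 15 nM final substrate and 10 min with AlphaScreen beads. Recombinant human Tdp1 was used at 1 nM final.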
TDP1 cell noCPT: qHTS for Inhibitors of human tyrosyl-DNA phosphodiesterase 1 (TDP1): qHTS in cells in absence of CPT; Potency, µM (highest dose often 46.2 µM), inactives show at the highest dose activity change, negative = growth inhibition, most hits filed as inhibitors; DT40 Tdp1-/- hTDP1 cells, no CPT, ATP luminescence, 48 h; AID 686978, 2013; 420,000 tested, 15% active; also: potency is read from the fitted curve at half-maximal effect; % is scaled to controls: 0 for no effect and ±100 for the full control effect; nearly all actives have a fitted effect of over 55% in size
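Chicken DT40 Tdp1-/- cells complemented with human TDP1, screened without camptothecin (DMSO vehicle only), 400 cells/well. Compounds pin-transferred, cells incubated at 37 °C for at least 48 hr. Growth read as ATP-dependent luminescence (CellTiter-Glo, 30 min at RT).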
HepG2 tox-1: HepG2 cytotoxicity, counter-screen for TGF-b inhibitors; HepG2 CAGA-GFP viability, ATP luminescence, 18 h; Potency, µM (series often up to 46.1 µM), inactives show at the top dose activity change, negative = cytotoxicity, actives largely listed as cytotoxic; 410,000 tested, 0.76% active; AID 588856; also: potency is read from the fitted curve at half-maximal effect
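CellTiter-Glo luminescence gave cytotoxicity after 18 hours at 37 degrees C. The cells were HepG2 CAGA-GFP in 1% FBS DMEM, stimulated with 500 pg/mL TGF-beta after compound addition. %Activity was normalised to no-cell wells (complete cell-killing) and DMSO (no toxicity), and curves were fitted and classified.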
TGFb CAGA inh: confirmation of TGF-b signaling inhibitors in HepG2 reporter cells. shares compounds with TGFb inhibitor. HepG2 CAGA-GFP TGF-b reporter, GFP fluorescence, 18 h; cells stimulated with TGF-beta, 500 pg/mL. Potency, µM (doses to about 46.1 µM), inactives show top-dose activity, negative = inhibition, actives largely listed as inhibitors. 1,600 tested, 63% active. AID 720534; also: potency is read from the fitted curve at half-maximal effect; % is scaled to controls: 0 for no effect and ±100 for the full control effect; nearly all actives have a fitted effect of over 65% in size
HepG2 tox-2: counter-screen for TGF-b inhibitors: cytotoxicity in HepG2 cells; shares compounds with TGFb inhibitor; HepG2 CAGA-GFP viability, ATP luminescence, 18 h; cells stimulated with TGF-beta, 500 pg/mL; Potency, µM (top dose mostly 46.1 µM), for the others: at the highest dose activity, negative = cytotoxicity, most hits filed as inhibitors; 1,600 tested, 27% active; also: potency is read from the fitted curve at half-maximal effect; % is scaled to controls: 0 for no effect and ±100 for the full control effect; nearly all actives have a fitted effect of over 70% in size
TGFb CCL64 inh: blocks TGF-b signaling in CCL64 reporter cells | shares compounds with TGFb inhibitor | CCL64 CAGA-GFP reporter, TGF-b stimulated, GFP fluorescence, 18 h | Potency, µM (series often up to 46.1 µM), without a hit: top-dose activity, negative = inhibition, actives largely listed as inhibitors | 1,600 tested, 41% active; also: potency is read from the fitted curve at half-maximal effect; nearly all actives have a fitted effect of over 65% in size
TGFb COP inh: TGF-b inhibition validated with COP promoter; shares compounds with TGFb inhibitor; HepG2 COP-GFP TGF-b reporter, GFP fluorescence, 18 h; cells stimulated by added recombinant TGF-beta; AID 720537; 1,600 tested, 3% active; Potency, µM (highest dose often 46.1 µM), for the others: top-dose activity, negative = inhibition, usual class: inhibitors; also: potency is read from the fitted curve at half-maximal effect; nearly all actives have a fitted effect of over 70% in size
* hit, by the source's call; ? = inconclusive; . = no result shown; ! = not confirmed by another sample. Unless noted, calls follow the shape of the dose curve; as a rule, active = well fitted curve in the direction sought with a large enough effect; inconclusive = small, poorly fitted or top-dose-only effect, or another doubt; inactive = no such curve, though single readings can be large; an effect the other way counts as inactive or inconclusive.

SMILES	IL1B secr inh	TGFb inhibitor	TDP1 cell CPT	TDP1 inh	TDP1 cell noCPT	HepG2 tox-1	TGFb CAGA inh	HepG2 tox-2	TGFb CCL64 inh	TGFb COP inh
C/C(CC(=O)Nc1ccc(Cl)c(C(F)(F)F)c1)=N\NC(=O)c1ccccc1O	-16	16µM*	?	9%	?	-68%	?	?	?	102%
COc1ccc(CN(C)CC(=O)Nc2ccccc2C(F)(F)F)cc1	16	-15%	?	-2%	?	3%	.	.	.	.
CN(C(=O)/C=C/c1ccc([N+](=O)[O-])s1)c1ccccc1	-52*	10µM*	10µM*	10%	5.2µM*	11µM*	23µM*	?	21µM*	?
CCC[C@H]1NC(=O)[C@H](C)N(C)C(=O)C(C)(C)C(=O)C(C)NC(=O)[C@H](Cc2ccc(OC)cc2)N(C)C(=O)[C@H](C(C)C)N(C)C(=O)CNC(=O)[C@H](CC(C)C)N(C)C(=O)CNC(=O)[C@H]([C@@H](C)CC)OC(=O)[C@H]1C (some centres undefined)	-29	1.1µM*	0.033µM*	0%	0.021µM*	-7%	0.37µM*	?	0.29µM*	96%
Cc1ccc(CS(=O)(=O)c2ncc(Cl)c(C(=O)Nc3ccc(OC(F)F)cc3)n2)cc1	-103*	10µM*	3.7µM*	3%	3.7µM*	18µM*	8.2µM*	16µM*	3.3µM*	?
Cc1ccc(SCC(=O)N/N=C/c2ccco2)cc1	-5	-14%	5%	0%	-24%	-28%	.	.	.	.
CCc1ccc(C(c2ccccc2)c2c(C)[nH]c3ccccc23)s1 (centres undefined)	.	?	.	-3%	.	-96%	.	.	.	.
COc1ccc(-c2nc3ccc(Br)cn3c2Cc2ccsc2)cc1OC	1	?	?	.	?	-42%	.	.	.	.
O=C(NCC1CCCO1)c1cccc(C(=O)NCC2CCCO2)c1 (centres undefined)	6	3%	-1%	.	?	5%	.	.	.	.
CC(C)(C)c1ccc(Cn2nnc3c(=O)[nH]c(C4CCN(C(=O)c5ccco5)CC4)nc32)cc1	-67*	13µM*	-20%	8%	?	-20%	18µM*	?	-21%	4%
Cc1ccc(S(=O)(=O)/N=C2\C=C(Nc3ccc(O)cc3)C(=O)c3ccccc32)cc1	-97*	1.3µM*	2.1µM*	11%	2.9µM*	3.2µM*	1.3µM*	2.3µM*	5.2µM*	?
O=C(NC(c1ccccc1)c1ccc2ccccc2n1)C1CCN(CCOc2ccc(Cl)cc2Cl)CC1 (centres undefined)	?	10µM*	?	.	?	-93%	?	18µM*	?	?
